Activity calls are given as the source filed them. Unless noted, no rule for the calls is given here.
Columns and labels:
[1] = tested on: Wnt5a (protein binding on small-molecule microarray); assay: small molecules binding Wnt5a protein – biophysical, small-molecule microarray, 635/667 nm fluorescence, primary screen (AID 1142); conditions: 635 nm fluorescence, higher = more signal;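 also: fluorescence read at 667 nm with signal to noise per printed feature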
[2] = ATP-based viability of Huh7 replicon cells – cell-based, CellTiter-Glo luminescence, basal, 48 h, cytotoxicity control for HCV replication inhibitor project, primary screen (AID 1143); conditions: higher = more signal, called active from +8 up or from −8 down;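 also: Huh7 hepatoma cells carrying a hepatitis C replication reporter with no stimulus; test concentration not given here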
[3] = Pseudomonas biofilm growth suppression – PAO1 strain, BacTiter-Glo luminescence, LB-PBS, primary screen (AID 1144); conditions: P. aeruginosa PAO1 biofilm, 12 h, higher = more signal
[4] = basal CRE-LacZ reporter activity in PC12 – cell-based, unstimulated, primary screen (AID 1145); conditions: no forskolin, luminescence, 4.5 h, higher = more signal, called active from +8 up or from −8 down
[5] = forskolin-driven CRE-LacZ activity in PC12 – cell-based, CRE-LacZ reporter, forskolin-stimulated, primary screen (AID 1146); conditions: luminescence, 4.5 h, higher = more signal, called active from +8 up or from −8 down;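 also: PC12 cells with 6xCRE LacZ reporter stimulated by forskolin 10 µM; beta-galactosidase reporter signal reflecting CREB driven transcription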
[6] = target: Streptavidin (Streptomyces avidinii) (UniProt P22629); assay: compounds binding control protein streptavidin – biophysical, small-molecule microarray, 635/667 nm fluorescence, artefact control for SMM compound annotation, primary screen (AID 1147); conditions: higher = more signal;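 also: signal reflects streptavidin binding to arrayed compounds as a control protein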
Sequence of Streptavidin (Streptomyces avidinii) (P22629 whole entry, looked up): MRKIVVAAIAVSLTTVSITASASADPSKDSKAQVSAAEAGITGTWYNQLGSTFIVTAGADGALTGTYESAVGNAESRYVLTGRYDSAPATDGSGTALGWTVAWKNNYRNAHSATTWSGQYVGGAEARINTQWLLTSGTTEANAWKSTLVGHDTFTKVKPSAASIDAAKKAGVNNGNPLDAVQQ

[7] = probe aInhba binding on compound microarray – biochemical, small-molecule microarray, 635/667 nm fluorescence, primary screen (AID 1148); conditions: higher = more signal;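 also: score merges 667nm spot fluorescence with signal-to-noise for antibody binding to printed compounds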
Torsin-1A (Homo sapiens) [8] = target: Torsin-1A (Homo sapiens) (UniProt O14656); assay: TOR1A wild-type binding on microarray – cell lysate, small-molecule microarray, lysate, 635/667 nm, primary screen (AID 1149); conditions: COS7 hTOR1A-WT lysate, 635 nm fluorescence, higher = more signal
Sequence of Torsin-1A (Homo sapiens) (O14656 whole entry, looked up): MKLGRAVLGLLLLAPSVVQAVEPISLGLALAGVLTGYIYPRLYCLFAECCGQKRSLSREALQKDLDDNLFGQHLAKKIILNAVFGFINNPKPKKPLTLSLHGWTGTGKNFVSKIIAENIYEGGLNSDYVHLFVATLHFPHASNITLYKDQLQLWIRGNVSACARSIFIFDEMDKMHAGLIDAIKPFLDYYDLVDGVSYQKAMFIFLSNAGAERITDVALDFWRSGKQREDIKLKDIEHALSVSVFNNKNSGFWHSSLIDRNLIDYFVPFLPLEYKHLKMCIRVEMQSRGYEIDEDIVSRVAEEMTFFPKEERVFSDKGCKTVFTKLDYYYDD

Torsin-1A (Homo sapiens) [9] = target: Torsin-1A (Homo sapiens) (UniProt O14656); assay: torsin A mutant lysate binding on microarrays – cell lysate, small-molecule microarray, COS7 lysate, 635/667 nm fluorescence, primary screen (AID 1150); conditions: COS7 hTOR1A mutant lysate, 635 nm fluorescence, higher = more signal;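 also: score pools 667 nm emission and signal to noise measuring lysate protein binding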
[10] = tested on: Sonic hedgehog protein (Shh); assay: Sonic hedgehog microarray binding compounds – biochemical, small-molecule microarray, 635/667 nm fluorescence, primary screen (AID 1151); conditions: 635 nm fluorescence, higher = more signal;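 also: Shh protein binding to compounds spotted on small-molecule microarray slides; score combines spot fluorescence intensity with signal-to-noise across triplicate slides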

Compound | composite z-score [1] | z-score [2] | z-score [3] | z-score [4] | z-score [5] | composite z-score [6] | composite z-score [7] | composite z-score (Torsin-1A (Homo sapiens) [8]) | composite z-score (Torsin-1A (Homo sapiens) [9]) | composite z-score [10]
C[C@@]12COC[C@]13C=C(Br)[C@H](C2)[C@@]1(CO1)C3=O | -0.329 | 0.603 (inactive) | 0.708 (inactive) | 0.769 (inactive) | 1.51 (inactive) | -0.875 | -0.0966 | -1.76 | -0.55 | -0.3
C=CCC(OC(C)=O)[C@@H]1[C@@H](N(Cc2ccc(-c3cccc(C(F)(F)F)c3)o2)C(=O)Cc2ccc(OC)cc2)c2cc(OCCCO)ccc2N1C(=O)Cc1ccc2ccccc2c1 (stereo not given in full) | -0.19 | -1.58 (inactive) | -0.787 (inactive) | 0.134 (inactive) | 0.376 (inactive) | -0.679 | -0.238 | -1.96 | -1.85 | 0.0678
CN1C(=O)C2C=CC(C(O)c3cc(C(F)(F)F)cc(C(F)(F)F)c3)N(NC(=O)OC(C)(C)C)C2C1=O (stereo not given) | 0.135 | -2.4 (inactive) | 0.999 (inactive) | 0.0467 (inactive) | 0.587 (inactive) | 1.6 | 0.29 | 0.49 | 1.32 | 0.433
C=CCC(OC(C)=O)[C@@H]1[C@@H](N(Cc2cccc3ccccc23)C(=O)c2ccc(-c3ccccc3)cc2)c2cc(OCCCO)ccc2N1C(=O)c1ccc(-c2ccccc2)cc1 (stereo not given in full) | 0.09 | 0.457 (inactive) | -0.1 (inactive) | 0.367 (inactive) | 0.859 (inactive) | 0.361 | 0.114 | 0.162 | 0.0809 | 0.286
C[C@]1(C(=O)NCC(F)(F)F)c2ccccc2C(=O)N(Cc2ccccc2)[C@H]1c1ccc(CO)cc1 | -0.398 | -1.48 (inactive) | -0.0817 (inactive) | -0.179 (inactive) | 0.112 (inactive) | -0.726 | -0.0719 | -0.938 | 0.808 | -1.32
CCOC(=O)C[C@H]1[C@H](OC(=O)c2ccc(C(=O)c3ccccc3)cc2)[C@@H](NC(=O)CC(C)C)c2cc(OCCCO)ccc2N1C(=O)Cc1ccc(OC)cc1 | 0.11 | -0.349 (inactive) | -0.356 (inactive) | 0.731 (inactive) | -0.117 (inactive) | -0.0635 | 0.128 | 0.311 | 0.498 | -0.0145
O=C1C2C=CC(C(O)C=Cc3ccc([N+](=O)[O-])cc3)N(Nc3ccccc3)C2C(=O)N1c1ccccc1 (stereo not given) | 0.264 | -0.132 (inactive) | -0.633 (inactive) | -0.143 (inactive) | -0.148 (inactive) | 1.53 | 0.117 | -0.283 | 0.0565 | 0.0063
CC(C)OC(=O)CC(=O)CC(O)c1ccc([N+](=O)[O-])cc1 (stereo not given) | 0.0008 | -0.824 (inactive) | 0.402 (inactive) | 1.03 (inactive) | 1.59 (inactive) | -0.402 | -0.0044 | 0.913 | 0.113 | -0.514
COc1cc(C(O)C2C=CC3C(=O)N(Cc4ccccc4)C(=O)C3N2n2cnnc2)cc(OC)c1OC (stereo not given) | 0.388 | -0.429 (inactive) | -1.77 (inactive) | 0.636 (inactive) | -0.634 (inactive) | 0.267 | 0.255 | 0.683 | 0.671 | 0.131
CCCCC(=C=CC[C@H](O)c1ccc(OCCO)cc1)C[C@H](O)c1cc(Cl)cc(Cl)c1O | -0.223 | -0.849 (inactive) | -0.145 (inactive) | 7.85 (inactive) | -0.218 (inactive) | 0.315 | -0.15 | 0.296 | 0.51 | 0.646
C=CCNC(=O)[C@H]1[C@@H]2C(=O)O[C@@H](c3ccccc3)[C@@H](c3ccccc3)N2[C@@H](c2ccc(O)cc2)[C@]12C(=O)N(C(=O)OCCOC)c1ccc(C#CCC(C(=O)OC)C(=O)OC)cc12 | 0.027 | -2.96 (inactive) | 0.102 (inactive) | 0.0653 (inactive) | 0.141 (inactive) | 0.663 | -0.0221 | 0.757 | 0.283 | 1.75
Cc1ccc(F)cc1S(=O)(=O)N[C@@H]1CCN(Cc2cccc3[nH]ccc23)C1 | 0.148 | -2.35 (inactive) | -0.0885 (inactive) | 1.13 (inactive) | -0.714 (inactive) | -0.0164 | 0.143 | 0.495 | 0.913 | 0.969
NC(=O)NCC#Cc1ccc2c(c1)[C@]1(C(=O)N2)[C@H](C(=O)N2CCN(c3ncccn3)CC2)[C@H]2C(=O)O[C@H](c3ccccc3)[C@H](c3ccccc3)N2[C@@H]1c1ccc(OCCO)cc1 | 0.388 | 0.0749 (inactive) | -0.534 (inactive) | -0.231 (inactive) | 0.156 (inactive) | 0.644 | 0.0391 | 0.237 | 0.875 | 0.963
COCCOC(=O)N1C(=O)[C@@]2(c3cc(C#Cc4ccc(OC)cc4)ccc31)[C@H](C(=O)NC[C@H](O)c1ccccc1)[C@H]1C(=O)O[C@H](c3ccccc3)[C@H](c3ccccc3)N1[C@@H]2c1ccc(OCCO)cc1 | 0.76 | -5.48 (inactive) | -1.73 (inactive) | -1.42 (inactive) | -0.544 (inactive) | 0.277 | 0.0184 | 0.161 | 0.963 | 1.62
CCCCCCCCCCC(O)C1C=CC2C(=O)N(C)C(=O)C2N1Nc1cc(OC)c(OC)c(OC)c1 (stereo not given) | -0.131 | -2.56 (inactive) | 0.443 (inactive) | 0.819 (inactive) | -0.212 (inactive) | 0.133 | 0.0086 | -0.534 | 0.0777 | -1.08
C=CCC(OC(C)=O)[C@@H]1[C@@H](N(Cc2ccc(-c3ccccc3)cc2)C(=O)c2ccc(C)cc2)c2cc(OCCCO)ccc2N1C(=O)Cc1ccc2ccccc2c1 (stereo not given in full) | -0.0632 | -0.889 (inactive) | -0.0727 (inactive) | 1.66 (inactive) | -0.515 (inactive) | 0.129 | -0.0986 | 0.0508 | -0.577 | 1
C=C[C@@H](OC)[C@H](OC(=O)Nc1ccc(OC)cc1)c1ccc(OC)c(O)c1 | -0.451 | -0.749 (inactive) | -0.327 (inactive) | 0.702 (inactive) | 0.177 (inactive) | -0.833 | -0.166 | -2.5 | -1.12 | 0.63
Cc1ccc(S[C@]2(C(=O)NC(C)C)CC(=O)N(C(C)C)[C@@H]2c2ccc(CO)cc2I)cc1 | -0.0983 | -2.59 (inactive) | -0.468 (inactive) | 0.324 (inactive) | -0.3 (inactive) | -0.368 | -0.15 | -1.07 | 0.885 | -0.244
CN(C)CCCC[C@@H]1NC(=O)[C@@H]2C[C@H](C(=O)O)[C@H](c3cccc(OCCO)c3)N2C1=O | 0.471 | -0.37 (inactive) | -0.965 (inactive) | 1.11 (inactive) | 0.664 (inactive) | -0.634 | -0.258 | -0.0975 | -0.0752 | 0.212
C=C(/C(=C/C[C@@H](OC(=O)c1ccncc1)c1cccc(OCCO)c1)c1cnc2ccccc2c1)C(C)C | 0.782 | -2.31 (inactive) | -0.454 (inactive) | 1.69 (inactive) | 0.628 (inactive) | 1.62 | 0.0422 | 0.199 | 0.128 | 2
NC(=O)N1C(=O)C2C(C1=O)C1C=C(CCCO)C2C(C2CC2)N1Cc1cccc(OC(F)(F)F)c1 (stereo not given) | -0.352 | -0.458 (inactive) | 1.35 (inactive) | 0.522 (inactive) | 1.62 (inactive) | -0.439 | -0.182 | 1.51 | 1.59 | 0.393
[N-]=[N+]=Nc1ccccc1C[C@@]1(C(=O)O)N=C(c2ccc(OCCCO)cc2)O[C@@H]1c1ccccc1N=[N+]=[N-] | -0.166 | -1.92 (inactive) | 0.0288 (inactive) | 2.09 (inactive) | -0.333 (inactive) | 1.96 | 0.151 | 0.0274 | 0.286 | -0.744
CN1C(=O)[C@@H]2[C@@H](CC(COc3ccccc3)=C([C@H](O)CCc3ccccc3)[C@@H]2CO)C1=O | -0.0336 | -1.03 (inactive) | 0.272 (inactive) | 1.67 (inactive) | -1.18 (inactive) | -0.448 | -0.128 | 0.762 | 0.0706 | 0.497
C=C[C@@H](C)[C@@H](OC(=O)Nc1ccc(SC)cc1)c1ccc(OCCO)cc1 | 0.382 | -3.1 (inactive) | -0.882 (inactive) | 0.236 (inactive) | -0.162 (inactive) | 0.929 | -0.151 | 0.495 | 1.04 | 0.487
CC(=O)NCCCC[C@@H]1NC(=O)[C@H]2C[C@@H](C(=O)NCCCCCNC(=O)CS)[C@@H](c3cccc(OCCO)c3)N2C1=O | -0.0417 | 0.321 (inactive) | -0.93 (inactive) | -0.13 (inactive) | 0.908 (inactive) | -0.155 | -0.128 | 0.498 | 0.092 | 1.74
COCCOC(=O)N1C(=O)[C@@]2(c3cc(C#CCNC(N)=O)ccc31)[C@H](c1ccc(OCCO)cc1)N1[C@H](c3ccccc3)[C@H](c3ccccc3)OC(=O)[C@H]1[C@@H]2C(N)=O | 0.428 | 0.0121 (inactive) | 0.529 (inactive) | 0.228 (inactive) | -0.304 (inactive) | 0.947 | -0.0131 | 0.304 | 0.406 | 1.44
